Laboratory results published in PubChem BioAssay AID651690 (Sanford-Burnham Center for Chemical Genomics, 2012).
The list shows a part of the results. The source made the active and inactive calls. No stated cut-off is given here; in the data, active means inhibition mostly above about 32% (no sharp cut-off); inactive means mostly below about 29%.

molecular target: Sentrin-specific protease 1 (Homo sapiens) (UniProt Q9P0U3); test: human SENP1 catalytic domain inhibitors, confirmation, biochemical, kinetic FRET, single concentration (AID 651690); conditions: recombinant SENP1, CyPet-SUMO1-YPet FRET kinetic cleavage; at 10 µM; hits give high values;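 further: 0% = DMSO with enzyme and 100% = no enzyme substrate only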
Sequence (Q9P0U3 419-644 limits assumed): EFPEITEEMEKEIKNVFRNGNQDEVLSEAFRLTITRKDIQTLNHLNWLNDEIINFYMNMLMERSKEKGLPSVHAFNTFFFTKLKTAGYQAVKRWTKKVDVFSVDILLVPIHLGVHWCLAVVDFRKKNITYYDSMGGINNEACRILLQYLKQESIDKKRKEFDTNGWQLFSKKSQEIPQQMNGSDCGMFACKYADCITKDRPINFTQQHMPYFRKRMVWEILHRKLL

Structure (SMILES) | inhibition
O=C(CCN1C(=O)/C(=C/c2cccs2)SC1=S)NNC(=O)c1cccc(O)c1 | 44.5% (active)
CCOC(=O)C1CCN(c2ncnc3c2c(-c2ccccc2)cn3-c2ccc(C)cc2)CC1 | 10.2% (inactive)
Cc1cc(C(=O)N/N=C/c2ccc(N3CCOCC3)cc2)c(C)o1 | 17.6% (inactive)
Fc1cccc(Cc2c(-c3cccc(Cl)c3)nc3ccc(Br)cn23)c1 | 3.67% (inactive)
N/C(=N\OC(=O)N1c2ccccc2Sc2ccccc21)c1ccc(Br)cc1 | 0.1% (inactive)
COc1cc(/C=C2\CCCc3c2nc2ccccc2c3C(=O)O)cc(Cl)c1O | 63.6% (active)
O=C(NC(=O)c1ccccc1)Nc1ccccc1O | -0.175% (inactive)
COc1ccc(N2C(=O)C3C(C2=O)C(C(=O)c2ccccc2)N2CCCC32)cc1 (stereo unspecified) | 23.7% (inactive)
Cc1ccc2c(c1)nnc1nnc(SCC(=O)O)n12 | 46.3% (active)
CCN(CC)S(=O)(=O)c1cc([N+](=O)[O-])ccc1N=Nc1c(O)n(C)c2ccccc12 | -1.62% (inactive)
O=C1/C(=C/c2coc3ccc(O)cc3c2=O)SC(=S)N1c1ccccc1 | -0.025% (inactive)
O=[N+]([O-])c1ccc(N=NNc2ccc([N+](=O)[O-])cc2)cc1 | 11.6% (inactive)
Cc1ccc(C(=O)N/N=C\c2cc(Br)c(Br)o2)cn1 | 14.5% (inactive)
O=C1CC[C@@H]2CC3(C[C@@H]4CCN1[C@H]24)Nc1cc([N+](=O)[O-])ccc1NC3=NC1CCCCC1 (stereo partly specified) | 2.83% (inactive)
CCCCCn1nnnc1-c1nc2cc3ccccc3cc2[nH]c1=O | 56.7% (active)
Cn1c(-c2sc3cc(C(F)(F)F)cnc3c2-c2ccccc2)n[nH]c1=S | 11.8% (inactive)
c1coc(-c2nc3nc4ccccc4n3nc2-c2ccco2)c1 | 13.5% (inactive)
O=C1C=C(c2cccc(Cl)c2O)C[C@@H](c2ccc(F)cc2)C1 | 74.6% (active)
Cc1cccc(C)c1Nc1c(-c2ccccc2O)nc2ncccn12 | 8.55% (inactive)
CC(=O)c1cccc(-c2cnc3c(NC=O)cc(-c4ccc(N(C)C)cc4)cn23)c1 | 48.5% (active)
COc1ccc(OC)c(C2C3=C(N=c4s/c(=C\c5cccc(O)c5)c(=O)n42)c2ccccc2CC3)c1 (stereo unspecified) | 19.3% (inactive)
